From PubChem BioAssay (Tox21) come the findings set out here.

Results filed as inconclusive are left out. Unmarked numbers belong to inactive results. Activity calls are given as the source filed them. Calls come from the whole dose curve; as a rule, active = well fitted curve in the direction sought with a large enough effect in the repeat runs; inconclusive = weak or mixed curves; inactive = no such curve, though single readings can be large; an effect the other way counts as inactive or inconclusive.

Assay [1] in a line: qHTS RealTime-Glo MT Cell Viability Assay in HepG2 cells - 40 hour (AID 1224870). Note: nearly all actives have a fitted effect of over 50% in size. Note: potency is the fitted concentration of half-maximal effect. Summed up: (§1)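 HepG2 cells mixed with RealTime-Glo MT reagents (NanoLuc plus cell-permeant prosubstrate) were seeded at 600 cells/well, incubated 5 h at 37 C/5% CO2, then pinned with compounds in DMSO; nonlytic luminescence tracked viability during 40 h treatment.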
A short description of assay [2]: qHTS RealTime-Glo MT Cell Viability Assay in HEK293 cells - 16 hour (AID 1224872). For activity change, negative = cytotoxicity: top concentration of the series differs between compounds. Note: nearly all actives have a fitted effect of over 50% in size. Note: potency is the fitted concentration of half-maximal effect. Summed up: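 HEK293 cells seeded with NanoLuc/prosubstrate reagent, rested 5 h at 37 C, then dosed and kept at 37 C up to 40 h. Nonlytic real-time luminescence from viable cells read at 0, 8, 16, 24, 32 and 40 h.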
A general note: qHTS replaces the single test concentration by a dilution series.

Assay [3] can be described thus: qHTS RealTime-Glo MT Cell Viability Assay in HepG2 cells - 8 hour (AID 1224873). Note: nearly all actives have a fitted effect of over 55% in size. In short, it runs like this: as §1
Assay [4] in a line: qHTS RealTime-Glo MT Cell Viability Assay in HEK293 cells - 40 hour (AID 1224874). Note: nearly all actives have a fitted effect of over 50% in size. Note: potency is the fitted concentration of half-maximal effect. Conditions: RealTime-Glo luminescence; max response: stronger effect = lower value. In short, it runs like this: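 Viable HEK293 cells reduce a cell-permeant prosubstrate; the product diffuses out and is consumed by NanoLuc in the medium to give light. Compounds went in after a 5 h incubation and plates were read over the treatment course.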

The nature of assay [5]: A CellTox Green Cytotoxicity Assay to monitor cytotoxicity in HepG2 cells - 16 hour (AID 1224876). Note: nearly all actives have a fitted effect of over 45% in size. Summed up:
(§2)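 Using 1536-well format, dye-containing HepG2 suspension was seeded, allowed 5 h at 37 C/5% CO2, dosed by pintool with compounds, positive and negative controls, and imaged for fluorescence across 40 h.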

Assay [6] can be described thus: qHTS RealTime-Glo MT Cell Viability Assay in HepG2 cells - 32 hour (AID 1224877). Note: nearly all actives have a fitted effect of over 55% in size. Summed up:
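HepG2 cells (600/well) were dispensed with RealTime-Glo reagents, incubated 5 h at 37 °C, then treated with compounds in DMSO for up to 40 h. Nonlytic NanoLuc luminescence reflecting viable cells was read at each stated time point.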

A short description of assay [7]: A CellTox Green Cytotoxicity Assay to monitor cytotoxicity in HepG2 cells - 24 hour (AID 1224878). Note: nearly all actives have a fitted effect of over 45% in size. Note: potency is the fitted concentration of half-maximal effect. In short, it runs like this:
as §2

Assay [8] can be described thus: A CellTox Green Cytotoxicity Assay to monitor cytotoxicity in HepG2 cells - 40 hour (AID 1224879). Note: nearly all actives have a fitted effect of over 40% in size. Note: potency is the fitted concentration of half-maximal effect. In short, it runs like this: as §2
A short description of assay [9]: A CellTox Green Cytotoxicity Assay to monitor cytotoxicity in HEK293 cells - 24 hour (AID 1224875). Note: series mostly up to about 77 µM; nearly all actives have a fitted effect of over 45% in size. Summed up:
(§3)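 Fluorescence intensity, read at 0, 8, 16, 24, 32 and 40 h of compound treatment, reflected dye binding to DNA of dead HEK293 cells; compounds (23 nL, DMSO) were added 5 h after plating cells with reagent.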

Assay [10] in a line: A CellTox Green Cytotoxicity Assay to monitor cytotoxicity in HEK293 cells - 40 hour (AID 1224871). Note: nearly all actives have a fitted effect of over 45% in size. Note: potency is the fitted concentration of half-maximal effect. In short, it runs like this:
as §3
% is set by controls: 0 for no effect and ±100 for the full control effect.

For the molecule `CCC(C)=O`, the Potency result in [1], in assay [2], in assay [3], in assay [5], in assay [6] and in [7] was “inactive” each time. The Potency entry in assay [8] is “inactive”. Besides, the max response in [4] is 15.5%.

On to `CCCCCCCCCCCCCCCCBr`, for which the activity change, negative = cytotoxic in [1] was 2.22% [at 15.8 µM]; in [6], 2.91% [at 15.8 µM]. In addition, the activity change, negative = cytotoxicity in assay [2] was 6.53% [at 15.8 µM]. In addition, the viability change, negative = cytotoxic in assay [3] was 2.68% [at 15.8 µM]. Further, the max response in assay [4] is 4.08%. Besides, in assay [9], the activity change is 2.71% [at 15.8 µM, stronger effect = higher value]. The values for the cytotoxicity increase in [5] and in assay [8] were -3.1% [at 15.8 µM] and -7.84% [at 15.8 µM], respectively.

`O=C(Nc1ccccc1)Nc1ccccc1`: the Potency result in assay [1], in assay [10], in assay [3], in [6], in [7] and in assay [8] was “inactive” in each case.

In the case of `CC(C)=CC=O`, the Potency entry in assay [1], in assay [2], in assay [3], in [9], in assay [5] and in [6] was “inactive” throughout. For the same molecule, the Potency entry in assay [7] and in assay [8] was “inactive” each time. Besides, the max response in [4] is 12.5%.

With `O=[N+]([O-])c1cccc(S(=O)(=O)NCCNS(=O)(=O)c2cccc([N+](=O)[O-])c2)c1`, the Potency entry in assay [1], in assay [2], in assay [3], in assay [9], in [5] and in assay [6] was “inactive” each time. Besides, the Potency result in assay [7] is “inactive”. Besides, in assay [4], the max response was -6.21%.

In the case of `CCCCCCCCCCCC[N+](C)(C)CCCS(=O)(=O)[O-]`, the Potency entry in [1], in assay [2], in assay [3], in assay [5], in [6] and in assay [7] was “inactive” throughout. Moreover, in assay [8], the Potency entry was “inactive”. Moreover, the max response in assay [4] is -0.977%.

For `Cc1nccn1-c1ccc(Sc2cccc(C3(C(N)=O)CCOCC3)c2)cc1`, the Potency result in assay [1], in assay [3], in [9], in [5] and in assay [7] was “inactive” throughout. For the same molecule, the Potency in assay [2] is 1380 nM (active); in assay [4], 1230 nM (active).

As for `COC(=O)[C@@H]1CC2=CC(=O)CC[C@]2(C)[C@@]23O[C@@H]2C[C@@]2(C)[C@@H](CC[C@@]24CCC(=O)O4)[C@H]13`, the Potency entry in assay [1], in assay [2], in assay [3], in assay [9], in [5] and in assay [6] was “inactive” in each case. Moreover, the Potency result in [8] is “inactive”. Moreover, in assay [4], the max response was 1.85%.

In the case of `CC(=N\O)/C(C)=N/O`, the Potency entry in assay [1], in assay [2], in assay [3], in assay [9], in [5] and in assay [6] was “inactive” throughout. Further, in [8], the Potency result is “inactive”. Moreover, the max response in [4] is -18.2%.

Regarding `Brc1cc(-c2ccc(Br)c(Br)c2Br)cc(Br)c1Br`, the Potency entry in [1], in assay [2], in assay [3], in assay [9], in [5] and in assay [6] was “inactive” in each case. The Potency entry in [7] and in [8] was “inactive” in each case. The max response in [4] is 4.87%.

For `CCCCCCCCSCCO`, the Potency entry in assay [1], in assay [2], in assay [3] and in [9] was “inactive” in each case. Also, the max response in [4] is 0.336%. In addition, in assay [8], the Potency is 43600 nM (active).

Regarding `CCOCCn1c(C2CCN(CCc3ccc(C(C)(C)C(=O)O)cc3)CC2)nc2ccccc21`, the Potency result in assay [1], in assay [2], in [3], in assay [9] and in assay [6] was “inactive” throughout. Further, the max response in [4] was 0.952%.

`OCC1CC=CCC1` (stereo unspecified): the Potency entry in assay [1], in assay [2], in [3], in assay [9], in assay [5] and in [7] was “inactive” in each case. Further, the Potency entry in [8] was “inactive”. In addition, in assay [4], the max response is -1.94%.

Regarding `NC(=O)N(O)[C@@H]1C=C[C@H](Oc2cccc(Oc3ccc(F)cc3)c2)C1`, the Potency result in assay [1] and in assay [6] was “inactive” throughout. Besides, the Potency in assay [10] was 43600 nM (active); in assay [4], 19500 nM (active); in [7], 38900 nM (active); in assay [8], 38900 nM (active).

Regarding `CCCCCCCC/C=C\CCCCCCCC(=O)OC`, the Potency result in [1], in [2], in assay [3], in assay [9], in assay [5] and in assay [6] was “inactive” in each case. The Potency result in [8] was “inactive”. In addition, the max response in assay [4] was 5.42%.

As to `CN1Cc2cc(C(=O)N3CCC(C4CCNCC4)CC3)ccc2N[C@@H](CC(=O)O)C1=O`, the Potency entry in assay [1], in assay [2], in assay [3], in assay [9], in [5] and in [6] was “inactive” in each case. In addition, the Potency entry in assay [7] and in assay [8] was “inactive” each time. Moreover, the max response in [4] was 0.441%.

As to `CCCCC(CC)C(=O)OCCOCCOCCOCCOC(=O)C(CC)CCCC` (stereo unspecified), the Potency entry in assay [1], in [10], in assay [3], in assay [6], in assay [7] and in assay [8] was “inactive” throughout.

In the case of `Cc1cc(C(=C2C=CC(=Nc3ccc(S(=O)(=O)O)cc3S(=O)(=O)O)C=C2)c2ccc(Nc3ccc(S(=O)(=O)O)cc3)cc2)ccc1N`, the Potency entry in assay [1], in [2], in [3], in assay [9], in assay [5] and in assay [7] was “inactive” each time. Moreover, in assay [8], the Potency result is “inactive”. In addition, the max response in assay [4] was -3.61%.

As for `C[Si](NC1CCCCC1)(NC1CCCCC1)NC1CCCCC1`, the Potency entry in [1], in assay [2], in [3], in assay [9], in [5] and in assay [6] was “inactive” in each case. In addition, the Potency entry in assay [7] and in assay [8] was “inactive” throughout. For the same molecule, the max response in [4] was -24.6%.

With `Cc1ccc(Nc2nccc(N(C)c3ccc4c(C)n(C)nc4c3)n2)cc1S(N)(=O)=O`, the Potency entry in [1], in [3], in assay [9], in assay [5], in assay [6] and in assay [8] was “inactive” in each case. The Potency in assay [2] is 1900 nM (active); in assay [4], 1340 nM (active).

In the case of `C=CC(C)(C)CC(=O)OC`, the Potency entry in assay [1], in assay [3], in assay [9], in [5], in [6] and in assay [8] was “inactive” throughout. The Potency in [2] is 1380 nM (active); in [4], 1550 nM (active).

For the molecule `O=C(CCCCCCC(=O)Nc1ccccc1)NO`, the Potency is 4770 nM (active) in assay [1], 2390 nM (active) in assay [4] and 2680 nM (active) in assay [8]. Moreover, the Potency result in assay [10] and in [5] was “inactive” each time.

`CCC1(C)CC(=O)NC1=O` (stereo unspecified): the Potency entry in assay [1], in [2], in assay [3], in assay [9], in assay [5] and in assay [6] was “inactive” in each case. The Potency result in assay [7] and in assay [8] was “inactive” throughout. Moreover, in [4], the max response is 1.67%.

For the molecule `CCCc1c(OCCCOc2ccc(OCC(=O)O)cc2)ccc(C(C)=O)c1O`, the Potency result in assay [1], in assay [2], in assay [3], in assay [9], in assay [5] and in [7] was “inactive” each time. In addition, the max response in assay [4] was -7.6%.

In the case of `NCC1CCCC(CN)C1` (stereo unspecified), the Potency entry in [1], in assay [2], in assay [3], in [9], in assay [5] and in [6] was “inactive” each time. The Potency entry in assay [7] and in [8] was “inactive” in each case. The max response in assay [4] was -13.1%.
